One assay concerns WEE1. The conditions noted are these: concentration: 1 μM, replicates: in singlicate; n = 1.
Take `COc1cc(Nc2nccc(N3CCC(NC(=O)C4COc5ccccc5O4)C3)n2)cc(OC)c1OC` (centres unmarked) [GSK1379761]: the “%Inh” value was determined as 10%.

In the case of `Cc1c(Cn2c(C)nn3c(=O)cc(N4CCO[C@H](C)C4)nc23)cccc1C(F)(F)F` [GSK2373690], the “%Inh” value is 5%.

With `COc1ccc(-n2cnc3c(N)ncnc32)cc1` [SKF-97236], the “%Inh” value is given as 0%.

Regarding `Nc1nc(-c2ccccc2F)c(-c2ccnc3ccccc23)s1` [GW560459], the “%Inh” value is given as 0%.

As for `O=C(Nc1n[nH]c2cc(-c3ccccc3F)ccc12)C1CC1` [SB-733371], the “%Inh” value is 5%.

`Cc1nnc(-c2ccc3ncn(-c4ccc(S(C)=O)cc4)c3c2)o1` (centres unmarked): the “%Inh” value was found to be 0%.

With `CCn1c(-c2ccoc2)nc2cnccc21` [SB-733887], the “%Inh” value was determined as 4%.

In the case of `CCC(=O)c1c(-c2ccccc2)c2cc(Cl)ccc2c(=O)n1Cc1cc(S(C)(=O)=O)n(CC(F)F)n1`, the “%Inh” value was 0%.

As for `FC(F)(F)c1ccc(-c2ncn(CCCN3CCOCC3)c2-c2ccncc2)cc1` [SB-217780], the “%Inh” value is recorded as 48%.

Turning to `COc1ccc(CNC(=O)NC2CCN(c3ccnc(Nc4ccc(F)cc4)n3)C2)cc1` (centres unmarked) [GSK1379706], the “%Inh” value amounted to 10%.

Consider `COc1cc2ncn(-c3cc(OCc4ccncc4Br)c(C(N)=O)s3)c2cc1OC` [GW854278], for which the “%Inh” value is listed as 0%.

In the case of `COC(=O)c1c(-c2ccccc2)c2cc(C)ccc2c(=O)n1Cc1ccccc1`, the “%Inh” value stood at 0%.

On to `COc1ccc(-c2coc3ccc(-c4nnc(SCc5cccc(C#N)c5)o4)cc23)cc1`, for which the “%Inh” value was 0%.

On to `Cc1ccc(-c2ccc3c(ccc4sc5c(c43)NC[C@@H](C)N=C5N(C)C)n2)cn1`, for which the “%Inh” value was determined as 0%.

Take `O=c1cc(N2CCOCC2)nc2n(Cc3ccc(F)c(Cl)c3)ccn12` [GSK2297099]: the “%Inh” value is 2%.

As to `COc1cc2ncn(-c3cc(OCCCc4ccccc4)c(C(N)=O)s3)c2cc1OC` [GSK205189], the “%Inh” value was 12%.

On to `CN1C(=O)C(Nc2cc(Cl)c(O)c(Cl)c2)=C(c2ccc(Cl)cc2)C1=O` [SB-404321], for which the “%Inh” value is recorded as 0%.

As to `CCC(=O)c1c(-c2ccccc2)c2cc(Cl)ccc2c(=O)n1Cc1cc(C(=O)NC2CC2)n(C)n1`, the “%Inh” value was 0%.

As for `O=C1NC(=O)C(c2ccccc2)=C1Nc1cccc(O)c1` [SB-390534], the “%Inh” value was found to be 0%.

Turning to `COc1cc2nccc(Nc3cccc(Oc4ccccc4)c3)c2cc1OC.Cl` [GW284543], the “%Inh” value worked out at 8%.

For the molecule `Cc1nn2c(=O)cc(N3CCOCC3)nc2n1Cc1cccc(Cl)c1Cl` [GSK2342769], the “%Inh” value was determined as 1%.

Take `O=C(Nc1n[nH]c2nc(-c3ccccc3)c(Cl)cc12)C1CC1` [SB-734909]: the “%Inh” value turned out to be 0%.

Consider `Cl.NS(=O)(=O)c1cccc(Nc2cc(-c3ccc(F)cc3)n[nH]2)c1` [GW824645], for which the “%Inh” value is 0%.

As for `Cc1cc(Nc2nc(-c3cccc(C)n3)nc3ccccc23)ccn1` [GW872411], the “%Inh” value amounted to 1%.

Turning to `Nc1n[nH]c2nnc(-c3ccccc3)c(-c3ccccc3)c12` [GW554060], the “%Inh” value is 44%.

As for `CCC(=O)c1c(-c2ccccc2)c2cc(Cl)ccc2c(=O)n1Cc1ccc(C(=O)O)cc1`, the “%Inh” value stood at 0%.

In the case of `Nc1ncnc2c1ncn2-c1cccc(F)c1` [SKF-97560], the “%Inh” value was determined as 0%.

For the molecule `Cl.c1ccc(Cn2cnc3cc(Nc4ncnc5ccccc45)ccc32)cc1` [GW272142], the “%Inh” value is recorded as 4%.

Take `COc1cc2nccc(Nc3ccc(OCc4ccc(NC(C)=O)cc4)cc3)c2cc1OC.Cl` [GW440135]: the “%Inh” value amounted to 29%.

Take `CCS(=O)(=O)c1ccc(OC)c(Nc2ncc(-c3ccc(F)cc3)o2)c1.Cl` [GW591947]: the “%Inh” value was 12%.

With `Cc1cccc(-c2nc(Nc3ccc4c(cnn4C)c3)c3ccccc3n2)n1` [GW876731], the “%Inh” value is given as 0%.

For `CCS(=O)c1ccc(-c2coc3ccc(-c4nnc(C)o4)cc23)cc1` (centres unmarked), the “%Inh” value stood at 7%.

On to `Cc1cccc(-c2cc(-c3c[nH]nc3-c3ccccn3)ccn2)c1` [GW679395], for which the “%Inh” value amounted to 13%.

For the molecule `COc1cccc(-n2cnc3c(N)ncnc32)c1` [SKF-97416], the “%Inh” value worked out at 2%.

`CCC(=O)c1c(-c2ccccc2)c2cc(Cl)ccc2c(=O)n1Cc1cc(S(C)(=O)=O)n(CC(N)=O)n1`: the “%Inh” value is listed as 4%.

Regarding `CCCC(=O)Nc1n[nH]c2ncc(-c3cccc4ccccc34)cc12` [SB-642057], the “%Inh” value is listed as 6%.

With `Cc1nc(N(C)[C@H]2CN(C(=O)CC#N)CC[C@H]2C)c2cc[nH]c2n1`, the “%Inh” value was found to be 0%.

Another assay concerns WEE2. The settings on record: concentration: 1 μM, replicates: in singlicate; n = 1.
As to `COc1cc(Nc2nccc(N3CCC(NC(=O)C4COc5ccccc5O4)C3)n2)cc(OC)c1OC` (centres unmarked) [GSK1379761], the “%Inh” value turned out to be 0%.

Turning to `Cc1c(Cn2c(C)nn3c(=O)cc(N4CCO[C@H](C)C4)nc23)cccc1C(F)(F)F` [GSK2373690], the “%Inh” value was found to be 5%.

As to `COc1ccc(-n2cnc3c(N)ncnc32)cc1` [SKF-97236], the “%Inh” value was 0%.

For the molecule `Nc1nc(-c2ccccc2F)c(-c2ccnc3ccccc23)s1` [GW560459], the “%Inh” value came to 0%.

As to `O=C(Nc1n[nH]c2cc(-c3ccccc3F)ccc12)C1CC1` [SB-733371], the “%Inh” value is 0%.

As to `Cc1nnc(-c2ccc3ncn(-c4ccc(S(C)=O)cc4)c3c2)o1` (centres unmarked), the “%Inh” value is listed as 21%.

Turning to `CCn1c(-c2ccoc2)nc2cnccc21` [SB-733887], the “%Inh” value is 0%.

`CCC(=O)c1c(-c2ccccc2)c2cc(Cl)ccc2c(=O)n1Cc1cc(S(C)(=O)=O)n(CC(F)F)n1`: the “%Inh” value is listed as 0%.

`FC(F)(F)c1ccc(-c2ncn(CCCN3CCOCC3)c2-c2ccncc2)cc1` [SB-217780]: the “%Inh” value was found to be 34%.

Take `COc1ccc(CNC(=O)NC2CCN(c3ccnc(Nc4ccc(F)cc4)n3)C2)cc1` (centres unmarked) [GSK1379706]: the “%Inh” value is given as 9%.

Regarding `COc1cc2ncn(-c3cc(OCc4ccncc4Br)c(C(N)=O)s3)c2cc1OC` [GW854278], the “%Inh” value is on record as 18%.

On to `COC(=O)c1c(-c2ccccc2)c2cc(C)ccc2c(=O)n1Cc1ccccc1`, for which the “%Inh” value worked out at 6%.

As to `COc1ccc(-c2coc3ccc(-c4nnc(SCc5cccc(C#N)c5)o4)cc23)cc1`, the “%Inh” value came out at 8%.

Regarding `Cc1ccc(-c2ccc3c(ccc4sc5c(c43)NC[C@@H](C)N=C5N(C)C)n2)cn1`, the “%Inh” value is on record as 0%.

Regarding `O=c1cc(N2CCOCC2)nc2n(Cc3ccc(F)c(Cl)c3)ccn12` [GSK2297099], the “%Inh” value was found to be 3%.

Regarding `COc1cc2ncn(-c3cc(OCCCc4ccccc4)c(C(N)=O)s3)c2cc1OC` [GSK205189], the “%Inh” value turned out to be 4%.

With `CN1C(=O)C(Nc2cc(Cl)c(O)c(Cl)c2)=C(c2ccc(Cl)cc2)C1=O` [SB-404321], the “%Inh” value worked out at 15%.

Consider `CCC(=O)c1c(-c2ccccc2)c2cc(Cl)ccc2c(=O)n1Cc1cc(C(=O)NC2CC2)n(C)n1`, for which the “%Inh” value came out at 0%.

On to `O=C1NC(=O)C(c2ccccc2)=C1Nc1cccc(O)c1` [SB-390534], for which the “%Inh” value stood at 1%.

`COc1cc2nccc(Nc3cccc(Oc4ccccc4)c3)c2cc1OC.Cl` [GW284543]: the “%Inh” value is 14%.

Take `Cc1nn2c(=O)cc(N3CCOCC3)nc2n1Cc1cccc(Cl)c1Cl` [GSK2342769]: the “%Inh” value is 9%.

Turning to `O=C(Nc1n[nH]c2nc(-c3ccccc3)c(Cl)cc12)C1CC1` [SB-734909], the “%Inh” value is reported as 0%.

As for `Cl.NS(=O)(=O)c1cccc(Nc2cc(-c3ccc(F)cc3)n[nH]2)c1` [GW824645], the “%Inh” value is given as 0%.

Take `Cc1cc(Nc2nc(-c3cccc(C)n3)nc3ccccc23)ccn1` [GW872411]: the “%Inh” value came to 2%.

For the molecule `Nc1n[nH]c2nnc(-c3ccccc3)c(-c3ccccc3)c12` [GW554060], the “%Inh” value is reported as 9%.

For `CCC(=O)c1c(-c2ccccc2)c2cc(Cl)ccc2c(=O)n1Cc1ccc(C(=O)O)cc1`, the “%Inh” value came out at 4%.

`Nc1ncnc2c1ncn2-c1cccc(F)c1` [SKF-97560]: the “%Inh” value turned out to be 0%.

Regarding `Cl.c1ccc(Cn2cnc3cc(Nc4ncnc5ccccc45)ccc32)cc1` [GW272142], the “%Inh” value was 12%.

With `COc1cc2nccc(Nc3ccc(OCc4ccc(NC(C)=O)cc4)cc3)c2cc1OC.Cl` [GW440135], the “%Inh” value turned out to be 12%.

As to `CCS(=O)(=O)c1ccc(OC)c(Nc2ncc(-c3ccc(F)cc3)o2)c1.Cl` [GW591947], the “%Inh” value amounted to 0%.

For `Cc1cccc(-c2nc(Nc3ccc4c(cnn4C)c3)c3ccccc3n2)n1` [GW876731], the “%Inh” value amounted to 0%.

Regarding `CCS(=O)c1ccc(-c2coc3ccc(-c4nnc(C)o4)cc23)cc1` (centres unmarked), the “%Inh” value is given as 0%.

As for `Cc1cccc(-c2cc(-c3c[nH]nc3-c3ccccn3)ccn2)c1` [GW679395], the “%Inh” value came out at 1%.

With `COc1cccc(-n2cnc3c(N)ncnc32)c1` [SKF-97416], the “%Inh” value is listed as 0%.

As to `CCC(=O)c1c(-c2ccccc2)c2cc(Cl)ccc2c(=O)n1Cc1cc(S(C)(=O)=O)n(CC(N)=O)n1`, the “%Inh” value came to 0%.

With `CCCC(=O)Nc1n[nH]c2ncc(-c3cccc4ccccc34)cc12` [SB-642057], the “%Inh” value is given as 0%.

On to `Cc1nc(N(C)[C@H]2CN(C(=O)CC#N)CC[C@H]2C)c2cc[nH]c2n1`, for which the “%Inh” value is 13%.

The record behind these values is article PMC5540273 (PLoS ONE, 2017).
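Also: KINOMEscan kinase panel screen.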
